Measurements taken from the OligoGym collection.

The sequences below were run against MUC20 (assay: pooled miR-30 sensor sort-seq; sequence = guide strand). Conditions: shRNA.
Further: reference of the scale not given here.

Sequence	sensor-assay potency score (higher = more potent)
TGAAACACAGAACATGTGCCAA	-0.681
TTCATCGTGGTCTTCGCTGAGG	-0.448
TTTACTGAAACACAGAACATGT	-0.607
TACTGAAACACAGAACATGTGC	0.46
TTCACCTGCACTCACGTCTGTG	-1
TAACTTGGTGTCTCAACAGAGA	-0.859
TTCGCTGAGGTTGTGATCTTGG	0.418
TTGTGAGTGTCTTTGCCTCTTC	-0.403
TTGGTGTCTCAACAGAGAGGGC	-0.842
TCTGTGGTCGGCCTCGTCCGGG	-1.58
TTAATAACCTCGATGTTTGTGA	-0.0395

Each sequence was assayed against MUC4 in the same assay as above. Conditions: shRNA.

Sequence	sensor-assay potency score (higher = more potent)
TTCACCATAGAACGTCTCGTAT	-0.617
TAACTGACACCATCCAAGGTGG	-0.587
TTGTGAGTAGAAAACAGGGGTG	-0.53
TTCAGGAAGTCAATGACCGGGC	-0.298
TTTGTCATCTTTCTAATCCAAG	-1.23
TAGTCTTGTCTTGATTCCCAGT	-0.823
TTTTTACTGACTTCCCTCGTGT	0.677
